# Data from PubChem BioAssay (EPA / NIEHS).
# Calls of active or inactive are those of the source. Rule for the calls: active = hit-call score of the fitted dose curve at least 0.9, where 1 is the maximum; inactive = score below 0.9.
# Key:
# [1] = ATG_GLI_CIS: Attagene CIS-FACTORIAL HepG2 Assay for human Zinc Finger Protein GLI1 (AID 2282945); conditions: HepG2, Attagene cis-factorial reporter mRNA, GLI element; actives raise or lower the signal
# In short: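 HepG2 cells transiently transfected with cis-promoter multiplexed reporter units report endogenous transcription factor activity. After 24 h chemical exposure, reporter mRNA was quantified by RT-PCR, 6-FAM labelling, HpaI digestion and capillary electrophoresis, with bidirectional fitting against DMSO.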
# [2] = ATG_GRE_CIS: Attagene CIS-FACTORIAL HepG2 Assay for human Glucocorticoid Response Elements (GRE) (AID 2282947); conditions: HepG2 GRE cis-reporter, Attagene multiplex mRNA; actives raise or lower the signal
# In short: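 HepG2 cells transiently transfected with multiple cis-promoter reporter units measure endogenous TF activity; 24 h compound exposure. Reporter mRNA quantified by RT-PCR, FAM labelling, HpaI digestion and capillary electrophoresis; bidirectional fit vs DMSO baseline.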
# [3] = ATG_ISRE_CIS: Attagene CIS-FACTORIAL HepG2 Assay for human Interferon Regulatory Factor 1 (IRF1) binding to an Interferon-Stimulated Response Element (ISRE) (AID 2282948); conditions: HepG2 ISRE cis-reporter (Attagene), mRNA transcription readout; actives raise or lower the signal
# In short: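 Cell-based cis-reporter assay; HepG2; 24 h exposure; reporter mRNA by RT-PCR plus capillary electrophoresis fluorescence; activity in either direction scored relative to DMSO.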
# [4] = ATG_M_32_CIS: Attagene CIS-FACTORIAL HepG2 Assay for M32 Transcription Factor (Internal Marker) (AID 2282949); conditions: HepG2 Attagene cis-factorial M32 reporter, mRNA; actives raise or lower the signal;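 note: background control marker of the multiplexed CIS panel rather than a real target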
# In short: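 Internal background marker read-out: RT-PCR/capillary electrophoresis fluorescence of reporter transcripts from transiently transfected HepG2 cells after 24 h chemical exposure. Activity fitted bidirectionally relative to DMSO negative control.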
# [5] = ATG_M_06_CIS: Attagene CIS-FACTORIAL HepG2 Assay for M06 Transcription Factor (Internal Marker) (AID 2282950); conditions: HepG2 Attagene CIS-FACTORIAL M06 internal marker reporter; actives raise or lower the signal
# In short: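 Terse: HepG2, transient MRTU transfection (FuGene 6), 24 h dosing; total RNA, oligo(dT) RT, PCR, FAM label, HpaI cut, capillary electrophoresis; bidirectional fit vs DMSO baseline; background-control endpoint.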
# [6] = target: Hypoxia-inducible factor 1-alpha (Homo sapiens) (UniProt Q16665); experiment: ATG_HIF1a_CIS: Attagene CIS-FACTORIAL HepG2 Assay for human Hypoxia Inducible Factor 1 (HIF1A) (AID 2282951); conditions: HepG2 Attagene cis-factorial HIF1a reporter transcription; actives raise or lower the signal
# In short: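 HepG2 cells transiently transfected with multiple cis-regulated reporter transcription units measure endogenous transcription factor activity. After 24 h exposure, reporter mRNA is quantified by RT-PCR with 6-FAM labelling, HpaI digestion and capillary electrophoresis. Bidirectional fitting against DMSO.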
# [7] = target: Hepatocyte nuclear factor 6 (Homo sapiens) (UniProt Q9UBC0); experiment: ATG_HNF6_CIS: Attagene CIS-FACTORIAL HepG2 Assay for human Hepatocyte Nuclear Factor 6 (HNF6) (AID 2282952); conditions: HepG2 Attagene cis-factorial HNF6 reporter transcription; actives raise or lower the signal
# In short: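 HepG2 cells transiently transfected with cis-element-driven multiple reporter transcription units, dosed 24 h; reporter mRNA quantified by RT-PCR, FAM primer extension, HpaI digestion and capillary electrophoresis; bidirectional fit versus DMSO baseline.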
# [8] = target: Heat shock factor protein 1 (Homo sapiens) (UniProt Q00613); experiment: ATG_HSE_CIS: Attagene CIS-FACTORIAL HepG2 Assay for human Heat Shock Transcription Factor 1 (HSE) (AID 2282953); conditions: HepG2 HSE cis-reporter, Attagene RNA transcription; actives raise or lower the signal
# In short: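 Read-out: fluorescence of reporter-specific RT-PCR fragments separated by capillary electrophoresis. HepG2 carrying transfected cis-element reporter units; 24 h dosing; activity fitted in both directions relative to DMSO baseline.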
# [9] = ATG_MRE_CIS: Attagene CIS-FACTORIAL HepG2 Assay for human Metal Responsive Element (MRE) (AID 2282954); conditions: HepG2 MRE cis-reporter transcription, Attagene multiplex; actives raise or lower the signal
# In short: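 HepG2 cells transiently transfected with multiple cis-element reporter units measure endogenous MTF1-driven transcription. After 24 h compound exposure, reporter mRNA is quantified by RT-PCR with 6-FAM labelling, HpaI digestion and capillary electrophoresis; bidirectional fits versus DMSO.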
# [10] = ATG_PBREM_CIS: Attagene CIS-FACTORIAL HepG2 Assay for human Phenobarbital-responsive Enhancer Module (PBREM) (AID 2282955); conditions: HepG2 PBREM cis-reporter, Attagene multiplexed transcription; actives raise or lower the signal
# In short: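 HepG2 cells transiently transfected with multiple cis-regulated reporter units measure endogenous transcription factor activity; 24 h compound exposure. Reporter mRNA quantified by RT-PCR, fluorescent labelling, HpaI digestion and capillary electrophoresis; bidirectional fit versus DMSO.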
# [11] = ATG_PXRE_CIS: Attagene CIS-FACTORIAL HepG2 Assay for human Pregnane X Receptor Element (PXRE) (AID 2282957); conditions: HepG2 Attagene CIS-FACTORIAL PXRE reporter, mRNA; actives raise or lower the signal
# In short: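 HepG2 cells transiently transfected with cis-regulated multiple reporter transcription units; endogenous factor activity measured as reporter mRNA 24 h after dosing. RT-PCR, fluorescent primer extension, HpaI digestion, capillary electrophoresis; bidirectional fit versus DMSO baseline.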
# [12] = ATG_PPRE_CIS: Attagene CIS-FACTORIAL HepG2 Assay for human Peroxisome Proliferator-activated Response Element (PPRE) (AID 2282958); conditions: HepG2 PPRE cis-element reporter, Attagene transcription factor profiling; actives raise or lower the signal
# In short: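 HepG2 cells are transiently transfected with multiplexed cis-promoter reporter units to report endogenous PPAR activity. After 24 h dosing, reporter mRNA is read by RT-PCR and capillary electrophoresis. Fitting is bidirectional against DMSO.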
# [13] = ATG_RORE_CIS: Attagene CIS-FACTORIAL HepG2 Assay for human RAR-related Orphan Receptor Element (RORE) (AID 2282959); conditions: HepG2 Attagene cis-factorial RORE reporter, mRNA; actives raise or lower the signal
# In short: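 HepG2 cells carrying transiently transfected cis-regulated reporter units; RORE-driven reporter mRNA quantified 24 h post-dosing by RT-PCR, 6-FAM primer extension, HpaI digestion and capillary electrophoresis. Bidirectional fit versus DMSO.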
# [14] = ATG_Sox_CIS: Attagene CIS-FACTORIAL HepG2 Assay for human SRY-box transcription factor (SOX) (AID 2282960); conditions: HepG2 Attagene cis-factorial SOX reporter, mRNA; actives raise or lower the signal
# In short: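 HepG2 cells transiently transfected with multiple cis-regulated reporter units, then dosed for 24 h. Reporter mRNA quantified by RT-PCR, fluorescent labelling, HpaI digestion and capillary electrophoresis; bidirectional fit versus DMSO.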
# [15] = target: Transcription factor Sp1 (Homo sapiens) (UniProt P08047); experiment: ATG_Sp1_CIS: Attagene CIS-FACTORIAL HepG2 Assay for human Specificity Protein 1 (Sp1) (AID 2282961); conditions: HepG2 Sp1 cis-reporter transcription, actives raise or lower the signal
# In short: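 HepG2 cells transiently transfected with multiplexed cis-regulated reporter constructs, chemical exposure 24 h. Reporter mRNA quantified by RT-PCR with capillary electrophoresis; bidirectional fit relative to DMSO.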
# [16] = ATG_SREBP_CIS: Attagene CIS-FACTORIAL HepG2 Assay for human Sterol Regulatory Element Binding (SREBP) (AID 2282962); conditions: HepG2 Attagene cis-factorial SREBP reporter, mRNA; actives raise or lower the signal
# In short: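 mRNA induction of transfected cis-promoter reporters in HepG2 cells, 24 h post-dose. Detection: RT-PCR with 6-FAM-labelled products, HpaI digest, capillary electrophoresis. DMSO served as negative control and baseline.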
# [17] = target: Signal transducer and activator of transcription 3 (Homo sapiens) (UniProt P40763); experiment: ATG_STAT3_CIS: Attagene CIS-FACTORIAL HepG2 Assay for human Signal Transducer and Activator of Transcription 3 (STAT3) (AID 2282963); conditions: HepG2, Attagene cis-factorial STAT3 reporter transcription; actives raise or lower the signal
# In short: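 HepG2 cells transiently transfected with cis-element-driven multiple reporter transcription units; after 24 h chemical exposure, reporter mRNA measured by RT-PCR, 6-FAM primer-extension labelling, HpaI digestion and capillary electrophoresis. Bidirectional fitting versus DMSO baseline.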
# [18] = ATG_TA_CIS: Attagene CIS-FACTORIAL HepG2 Assay for human TA Basal Promoter (AID 2282964); conditions: HepG2 Attagene CIS-factorial TA basal promoter reporter; actives raise or lower the signal
# In short: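 Transfected HepG2, 24 h compound exposure; RNA → RT-PCR → FAM primer extension → HpaI cut → CE fluorescence. Gain/loss-of-signal fitted against DMSO negative control. Background-control readout.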
# [19] = target: Paired box protein Pax-6 (Homo sapiens) (UniProt P26367); experiment: ATG_Pax6_CIS: Attagene CIS-FACTORIAL HepG2 Assay for human Paired Box 6 (PAX6) (AID 2282956); conditions: HepG2 CIS-FACTORIAL PAX6 reporter transcription, RNA readout; actives raise or lower the signal
# In short: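 Multiplexed cis-reporter HepG2 system; 24 h treatment; reporter mRNA read by RT-PCR/CE fluorescence; bidirectional fit vs DMSO.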
# Hypoxia-inducible factor 1-alpha (Homo sapiens), sequence (Q16665 whole entry, looked up): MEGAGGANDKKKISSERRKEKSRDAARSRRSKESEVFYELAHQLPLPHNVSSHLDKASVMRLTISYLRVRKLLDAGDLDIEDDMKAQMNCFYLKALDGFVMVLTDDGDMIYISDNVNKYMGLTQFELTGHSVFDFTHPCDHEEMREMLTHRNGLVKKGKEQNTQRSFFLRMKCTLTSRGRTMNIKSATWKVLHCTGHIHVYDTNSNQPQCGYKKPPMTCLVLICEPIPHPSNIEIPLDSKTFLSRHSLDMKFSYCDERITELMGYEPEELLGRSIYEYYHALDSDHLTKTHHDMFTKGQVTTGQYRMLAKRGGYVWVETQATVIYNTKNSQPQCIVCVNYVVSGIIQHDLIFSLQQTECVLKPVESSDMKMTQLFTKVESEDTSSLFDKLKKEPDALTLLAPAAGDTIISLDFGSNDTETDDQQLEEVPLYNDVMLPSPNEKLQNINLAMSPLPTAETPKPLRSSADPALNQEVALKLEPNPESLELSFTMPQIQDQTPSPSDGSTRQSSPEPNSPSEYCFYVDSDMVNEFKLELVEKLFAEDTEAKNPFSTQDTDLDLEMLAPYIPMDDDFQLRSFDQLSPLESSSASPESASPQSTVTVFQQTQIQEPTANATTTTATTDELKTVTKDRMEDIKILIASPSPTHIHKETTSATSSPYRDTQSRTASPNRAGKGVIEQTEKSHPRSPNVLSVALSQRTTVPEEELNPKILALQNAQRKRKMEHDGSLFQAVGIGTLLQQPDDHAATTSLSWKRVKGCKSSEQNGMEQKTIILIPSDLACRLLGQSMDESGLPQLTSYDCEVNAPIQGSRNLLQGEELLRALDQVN
# Transcription factor Sp1 (Homo sapiens), sequence (P08047 whole entry, looked up): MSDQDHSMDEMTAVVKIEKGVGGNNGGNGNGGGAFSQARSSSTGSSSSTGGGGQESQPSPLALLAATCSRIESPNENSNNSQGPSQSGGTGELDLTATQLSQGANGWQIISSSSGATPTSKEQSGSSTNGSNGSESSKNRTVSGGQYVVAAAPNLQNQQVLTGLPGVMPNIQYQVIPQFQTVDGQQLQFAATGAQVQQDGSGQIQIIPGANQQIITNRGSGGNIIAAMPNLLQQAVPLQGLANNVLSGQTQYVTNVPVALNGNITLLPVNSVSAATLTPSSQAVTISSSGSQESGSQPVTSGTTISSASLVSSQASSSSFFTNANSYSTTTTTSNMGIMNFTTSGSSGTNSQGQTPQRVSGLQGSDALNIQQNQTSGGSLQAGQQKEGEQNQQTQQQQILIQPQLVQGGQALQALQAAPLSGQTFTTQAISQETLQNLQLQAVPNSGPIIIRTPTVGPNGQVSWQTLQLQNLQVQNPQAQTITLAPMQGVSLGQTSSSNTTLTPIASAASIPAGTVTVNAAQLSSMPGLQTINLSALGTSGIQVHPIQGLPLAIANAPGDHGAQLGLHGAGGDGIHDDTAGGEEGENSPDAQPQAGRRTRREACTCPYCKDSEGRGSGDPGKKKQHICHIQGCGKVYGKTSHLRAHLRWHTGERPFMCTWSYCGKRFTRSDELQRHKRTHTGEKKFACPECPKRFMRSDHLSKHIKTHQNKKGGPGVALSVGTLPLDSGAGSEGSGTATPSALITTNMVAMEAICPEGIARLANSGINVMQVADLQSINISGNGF
# Paired box protein Pax-6 (Homo sapiens), sequence (P26367 whole entry, looked up): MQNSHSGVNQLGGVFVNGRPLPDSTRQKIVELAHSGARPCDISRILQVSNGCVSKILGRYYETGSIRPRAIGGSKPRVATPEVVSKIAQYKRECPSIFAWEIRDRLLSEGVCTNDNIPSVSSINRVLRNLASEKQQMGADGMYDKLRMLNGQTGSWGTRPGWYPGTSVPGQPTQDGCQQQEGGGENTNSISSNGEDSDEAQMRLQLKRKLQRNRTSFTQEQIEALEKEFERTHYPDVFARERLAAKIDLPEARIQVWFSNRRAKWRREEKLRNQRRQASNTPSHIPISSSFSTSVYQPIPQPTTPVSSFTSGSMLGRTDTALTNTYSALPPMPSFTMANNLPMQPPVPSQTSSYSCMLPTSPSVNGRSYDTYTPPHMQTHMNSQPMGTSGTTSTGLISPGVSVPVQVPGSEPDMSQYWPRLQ
# Signal transducer and activator of transcription 3 (Homo sapiens), sequence (P40763 whole entry, looked up): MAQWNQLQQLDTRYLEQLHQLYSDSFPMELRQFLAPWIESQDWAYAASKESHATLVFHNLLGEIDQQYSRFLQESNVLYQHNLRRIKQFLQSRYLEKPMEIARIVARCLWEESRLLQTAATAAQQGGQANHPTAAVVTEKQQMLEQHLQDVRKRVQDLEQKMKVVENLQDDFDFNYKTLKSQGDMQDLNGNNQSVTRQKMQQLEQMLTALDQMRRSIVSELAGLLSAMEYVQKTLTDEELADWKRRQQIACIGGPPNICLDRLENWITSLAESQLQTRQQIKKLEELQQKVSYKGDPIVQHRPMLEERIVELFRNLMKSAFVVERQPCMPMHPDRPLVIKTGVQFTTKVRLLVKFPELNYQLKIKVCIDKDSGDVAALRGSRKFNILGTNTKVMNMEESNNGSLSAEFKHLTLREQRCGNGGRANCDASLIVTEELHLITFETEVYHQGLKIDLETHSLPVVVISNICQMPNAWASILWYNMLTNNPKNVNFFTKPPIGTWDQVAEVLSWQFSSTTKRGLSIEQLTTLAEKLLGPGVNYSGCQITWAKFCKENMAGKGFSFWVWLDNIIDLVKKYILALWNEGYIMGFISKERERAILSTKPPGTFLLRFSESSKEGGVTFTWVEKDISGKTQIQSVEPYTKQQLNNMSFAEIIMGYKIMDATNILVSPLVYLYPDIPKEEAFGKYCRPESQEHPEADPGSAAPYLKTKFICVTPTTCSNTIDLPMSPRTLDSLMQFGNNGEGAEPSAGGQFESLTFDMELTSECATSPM
# Hepatocyte nuclear factor 6 (Homo sapiens), sequence (Q9UBC0 whole entry, looked up): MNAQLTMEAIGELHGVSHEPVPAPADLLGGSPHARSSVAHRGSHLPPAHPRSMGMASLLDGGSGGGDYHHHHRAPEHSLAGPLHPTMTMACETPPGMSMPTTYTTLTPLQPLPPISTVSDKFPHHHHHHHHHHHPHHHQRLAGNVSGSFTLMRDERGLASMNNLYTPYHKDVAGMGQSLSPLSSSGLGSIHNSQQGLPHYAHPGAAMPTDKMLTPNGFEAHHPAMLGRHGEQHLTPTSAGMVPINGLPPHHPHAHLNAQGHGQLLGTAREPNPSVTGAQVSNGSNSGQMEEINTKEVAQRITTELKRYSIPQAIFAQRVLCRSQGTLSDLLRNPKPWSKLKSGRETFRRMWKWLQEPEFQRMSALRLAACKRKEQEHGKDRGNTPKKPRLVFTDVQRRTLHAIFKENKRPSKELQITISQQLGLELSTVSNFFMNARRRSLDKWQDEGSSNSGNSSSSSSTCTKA
# Heat shock factor protein 1 (Homo sapiens), sequence (Q00613 whole entry, looked up, the tested form may be a part): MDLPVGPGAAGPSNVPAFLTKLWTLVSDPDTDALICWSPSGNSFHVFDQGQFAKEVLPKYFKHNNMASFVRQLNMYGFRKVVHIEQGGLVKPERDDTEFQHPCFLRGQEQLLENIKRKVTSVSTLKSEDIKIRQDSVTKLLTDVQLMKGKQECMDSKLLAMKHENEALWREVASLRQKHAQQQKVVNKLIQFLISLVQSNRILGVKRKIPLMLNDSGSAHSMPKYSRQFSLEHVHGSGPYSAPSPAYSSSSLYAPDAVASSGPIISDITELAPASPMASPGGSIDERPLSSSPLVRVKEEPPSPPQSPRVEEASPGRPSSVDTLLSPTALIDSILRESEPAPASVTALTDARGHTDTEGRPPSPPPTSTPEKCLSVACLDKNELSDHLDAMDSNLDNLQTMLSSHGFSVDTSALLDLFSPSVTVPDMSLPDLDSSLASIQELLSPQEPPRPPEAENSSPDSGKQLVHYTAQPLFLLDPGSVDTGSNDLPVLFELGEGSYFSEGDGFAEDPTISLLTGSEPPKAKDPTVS
smiles,measurement,setting,value
C=CCCCCCCCCC=O,outcome,[1],inactive
same,outcome,[2],inactive
same,outcome,[3],inactive
same,outcome,[4],inactive
same,outcome,[5],inactive
same,outcome,[6],inactive
same,outcome,[7],inactive
same,outcome,[8],inactive
same,outcome,[9],inactive
same,outcome,[10],inactive
same,AC50,[11],100 µM (active)
same,AC50,[12],64.2 µM (active)
same,outcome,[13],inactive
same,outcome,[14],inactive
same,outcome,[15],inactive
same,outcome,[16],inactive
same,outcome,[17],inactive
same,outcome,[18],inactive
N#Cc1ccc(C2CCCc3cncn32)cc1 (configuration not stated),outcome,[1],inactive
same,outcome,[2],inactive
same,outcome,[3],inactive
same,outcome,[4],inactive
same,outcome,[5],inactive
same,outcome,[6],inactive
same,outcome,[7],inactive
same,outcome,[8],inactive
same,outcome,[9],inactive
same,outcome,[10],inactive
same,AC50,[11],23.9 µM (active)
same,outcome,[12],inactive
same,outcome,[14],inactive
same,outcome,[15],inactive
same,outcome,[16],inactive
same,outcome,[17],inactive
same,outcome,[18],inactive
CC(=O)CCC=C(C)C,outcome,[1],inactive
same,outcome,[2],inactive
same,outcome,[3],inactive
same,outcome,[4],inactive
same,outcome,[5],inactive
same,outcome,[6],inactive
same,outcome,[7],inactive
same,outcome,[8],inactive
same,outcome,[9],inactive
same,outcome,[19],inactive
same,outcome,[11],inactive
same,outcome,[12],inactive
same,outcome,[13],inactive
same,outcome,[14],inactive
same,outcome,[16],inactive
same,outcome,[17],inactive
O=C(O)CC(C(=O)O)S(=O)(=O)O (configuration not stated),outcome,[1],inactive
same,outcome,[2],inactive
same,outcome,[3],inactive
same,outcome,[4],inactive
same,outcome,[5],inactive
same,outcome,[6],inactive
same,outcome,[7],inactive
same,outcome,[8],inactive
same,outcome,[9],inactive
same,outcome,[10],inactive
same,outcome,[11],inactive
same,outcome,[12],inactive
same,outcome,[13],inactive
same,outcome,[14],inactive
same,outcome,[15],inactive
same,outcome,[16],inactive
same,outcome,[17],inactive
same,outcome,[18],inactive
CCCCCCO,outcome,[1],inactive
same,outcome,[2],inactive
same,outcome,[3],inactive
same,outcome,[4],inactive
same,outcome,[5],inactive
same,outcome,[6],inactive
same,outcome,[7],inactive
same,outcome,[8],inactive
same,outcome,[9],inactive
same,outcome,[10],inactive
same,outcome,[19],inactive
same,outcome,[11],inactive
same,outcome,[14],inactive
same,outcome,[15],inactive
same,outcome,[16],inactive
same,outcome,[17],inactive
same,outcome,[18],inactive
CC(CC(C)C)=NO,outcome,[1],inactive
same,outcome,[2],inactive
same,outcome,[3],inactive
same,outcome,[4],inactive
same,outcome,[5],inactive
same,outcome,[6],inactive
same,outcome,[7],inactive
same,outcome,[8],inactive
same,outcome,[9],inactive
same,outcome,[10],inactive
same,outcome,[19],inactive
same,outcome,[11],inactive
same,outcome,[13],inactive
same,outcome,[14],inactive
same,outcome,[15],inactive
same,outcome,[16],inactive
same,outcome,[17],inactive
same,outcome,[18],inactive
Cc1c(Cl)cccc1Cl,outcome,[1],inactive
same,outcome,[2],inactive
same,outcome,[3],inactive
same,outcome,[4],inactive
same,outcome,[5],inactive
same,outcome,[6],inactive
same,outcome,[7],inactive
same,outcome,[8],inactive
same,outcome,[9],inactive
same,outcome,[10],inactive
same,outcome,[19],inactive
same,outcome,[11],inactive
same,outcome,[14],inactive
same,outcome,[15],inactive
same,outcome,[16],inactive
same,outcome,[17],inactive
CC1(C)[C@@H]2CC[C@@]1(C)C(=O)C2,outcome,[1],inactive
same,outcome,[2],inactive
same,outcome,[3],inactive
same,outcome,[4],inactive
same,outcome,[5],inactive
same,outcome,[6],inactive
same,outcome,[7],inactive
same,outcome,[8],inactive
same,outcome,[9],inactive
same,outcome,[10],inactive
same,outcome,[19],inactive
same,outcome,[11],inactive
same,outcome,[13],inactive
same,outcome,[14],inactive
same,outcome,[15],inactive
same,outcome,[17],inactive
same,outcome,[18],inactive
